# Reference: the supplement of paper PMC3334620
# Whole data set: some 33,000 sequences, median “E-score (-0.5 to 0.5)” near -0.012, cut for the highest 2% near 0.27. The full list was thinned out, with the highest values kept by preference.
# Molecular target: T1, Vhr1 (UniProt P40522)
# T1 sequence: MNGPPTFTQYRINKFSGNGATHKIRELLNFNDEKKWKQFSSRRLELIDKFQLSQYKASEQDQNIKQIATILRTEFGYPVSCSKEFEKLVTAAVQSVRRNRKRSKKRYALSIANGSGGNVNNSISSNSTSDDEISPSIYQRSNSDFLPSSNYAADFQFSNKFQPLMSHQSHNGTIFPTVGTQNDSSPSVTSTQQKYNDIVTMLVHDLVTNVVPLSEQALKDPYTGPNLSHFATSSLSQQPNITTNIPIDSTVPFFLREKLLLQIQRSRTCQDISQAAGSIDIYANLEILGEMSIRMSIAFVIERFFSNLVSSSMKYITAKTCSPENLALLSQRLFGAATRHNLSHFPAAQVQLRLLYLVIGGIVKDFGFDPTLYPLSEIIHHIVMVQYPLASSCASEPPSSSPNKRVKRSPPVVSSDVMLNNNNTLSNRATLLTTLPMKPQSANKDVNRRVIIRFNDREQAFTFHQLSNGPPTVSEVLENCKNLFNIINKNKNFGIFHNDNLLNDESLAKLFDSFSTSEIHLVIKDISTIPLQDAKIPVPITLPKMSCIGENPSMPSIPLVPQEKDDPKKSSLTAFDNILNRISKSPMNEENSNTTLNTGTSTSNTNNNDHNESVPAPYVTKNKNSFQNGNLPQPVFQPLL
# Assay: PBM E-score (8-mer binding enrichment) (E-score (-0.5 to 0.5)); higher = stronger / more preferred TF binding
# Details: protein concentration: 200 nM; construct: GST-full length
# Summary of the method: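 For each ungapped eight-base word taken together with its reverse complement, the Universal PBM Analysis Suite assigned an E-score. Binding data came from GST-tagged yeast transcription factors, applied at about 100-200 nM, on universal all-10-mer Agilent arrays made double-stranded by primer extension. Fluorescent anti-GST marked bound protein, and scans were normalised with masliner.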
row,Sequence,PBM E-score
1,CGGGTGAC,0.143
2,CTCAGTCA,0.362
3,CTCATATC,0.203
4,ATGACCCC,0.211
5,CACCGCCC,0.293
6,AATCATGG,0.387
7,AATGGTTC,0.212
8,CAGTCAGG,0.175
9,ATCAATCA,0.248
10,AGCTGCGG,-0.115
11,GGGACTGA,-0.174
12,CAACCTCC,0.0131
13,AGGACTGA,-0.143
14,GTCATGAC,0.31
15,AATGCTCA,0.021
16,AACTATAC,0.114
17,ACCGACTG,0.177
18,CTGATTGC,0.035
19,CAAGAGCG,0.0553
20,CTCACACA,0.299
21,CCGAGAGC,-0.0932
22,GCACAGAA,-0.0823
23,ACGTCAGA,-0.0949
24,ATCATGGA,0.22
25,CTACATAC,0.0864

row,Sequence,PBM E-score
1,CATCATAA,0.133
2,AGGACTCC,0.129
3,GCGCGAAC,0.0578
4,TGACTACA,0.359
5,ACTCCCAA,0.112
6,ACTCGACG,0.269
7,CAGTCAAC,0.216
8,CGCACCAA,0.143
9,CAACTCAC,0.263
10,ATTGTTCC,0.127
11,CATGGGTA,0.27
12,ACCCACAG,0.157
13,CACCAGCC,0.143
14,GTTCAAAC,-0.0829
15,ACAATCAC,0.275
16,CAGTCGGC,0.0497
17,AATTCGGA,0.0232
18,AATCATAG,0.329
19,CCATAGGC,-0.172
20,AACTCGGA,0.0616
21,TACGATGA,0.11
22,AGTCATGG,0.458
23,AGTGAGTC,0.466
24,CTATGATC,0.112
25,GACTCGGA,0.278

row,Sequence,PBM E-score
1,TGCTCAAA,-0.193
2,CCTGAGGC,-0.096
3,ATTCATGG,0.21
4,AAACCATC,0.273
5,AAGTTCGG,-0.155
6,AGCCATTG,0.172
7,AGCTGACG,-0.12
8,AGGGTGGC,0.173
9,AGTCGACT,0.33
10,ACTGATTC,0.283
11,GCATCACC,-0.0259
12,ATTGAGTG,0.202
13,CCCGCCGG,0.134
14,CACCCGCG,0.218
15,ACCCACAT,0.271
16,AGAAGATA,-0.193
17,ACGATTGC,0.0187
18,ACATGAGC,0.0844
19,GACCCGCC,0.322
20,GGGCCAAC,-0.157
21,AAGTCGCC,-0.0133
22,GGCGCGAA,0.0599
23,CGTCTCGC,-0.0775
24,CAGTCACG,0.365
25,GGGGGTGA,0.132

row,Sequence,PBM E-score
1,ATAGTCCC,0.0218
2,AGGCTGGC,0.00081
3,GTCTGTAA,-0.0248
4,CCCCGCGG,0.0864
5,AATCACCG,0.266
6,CTGAATCA,0.402
7,CCGAATCA,0.288
8,GACTATCA,0.0818
9,ACATTCAT,0.0173
10,GAAGCACA,-0.00604
11,CTGGCTCC,0.0343
12,AGTCACGC,0.426
13,ATCGTCTA,0.0131
14,ACGACTTC,0.0846
15,CATCATCC,0.119
16,AGTAGTGA,0.106
17,CGTACTCC,-0.0124
18,ATCGTCAT,0.134
19,CGATTTAG,-0.0352
20,AAAATAAT,0.0747
21,CCGAGTAA,0.0614
22,GGGAATGA,0.169
23,GTGCAAAC,-0.0932
24,AGATTCCA,0.00955
25,ACATCCCG,0.231
